According to PubChem BioAssay (EPA / NIEHS):
Inconclusive results are not listed. The source made the active and inactive calls. How the source made its calls: active means hit-call score of the fitted dose curve at least 0.9, where 1 is the maximum; inconclusive means response in the unintended direction; inactive means score below 0.9.

Columns and labels:
PGR (gene 5241) = PGR (gene 5241) (UniProt P06401); assay: NVS_NR_hPR: NovaScreen (NVS) Nuclear Receptor Binding Assay for human Progestron Receptor (PR) (AID 2283360);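 further: active means loss of bound radioligand signal versus DMSO baseline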
Outline: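 T47D-derived receptor preparation, cell-free, with tritiated or iodinated radioligand displacement measured by scintillation 18 h post-dosing. Single 25 uM duplicate screen, then concentration series; signal loss relative to DMSO.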

[1] = molecular target: Nuclear receptor subfamily 1 group I member 2 (Homo sapiens) (UniProt O75469); assay: NVS_NR_hPXR: NovaScreen (NVS) Nuclear Receptor Binding Assay for human Pregnane X Receptor (PXR) (AID 2283365);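 further: a drop in FRET signal versus DMSO baseline means the compound binds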
Outline: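 Read-out: TR-FRET, human PXR, 2 h post-dosing, cell-free. Loss of signal vs DMSO taken as binding activity; 25 uM primary, concentration series secondary.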

[2] = molecular target: Peroxisome proliferator-activated receptor gamma (Homo sapiens) (UniProt P37231); assay: NVS_NR_hPPARg: NovaScreen (NVS) Nuclear Receptor Binding Assay for human Peroxisome Proliferator-activated Receptor gamma (PPARg) (AID 2283370)
Outline: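 Extracted receptor protein, cell-free; compound incubated 2 h then fluorescence polarization read. Baseline: DMSO. Actives from 25 uM duplicate screen re-run across concentrations.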

[3] = test system: guinea pig Dopamine Transporter (DAT), gene 100714898; assay: NVS_TR_gDAT: NovaScreen (NVS) Transporter Assay for guinea pig Dopamine Transporter (DAT) (AID 2283369);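 further: active compounds lower bound radioligand signal relative to DMSO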
Outline: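 Primary pass: duplicate wells at 25 uM, threshold e.g. 30% inhibition. Follow-up: singleton concentration-response, highest 50 uM. Radioligand binding on guinea pig striatal membranes, 2 h, filtration scintillation detection.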

[4] = molecular target: human Peroxisome Proliferator-activated Receptor alpha (PPARa), PPARA (gene 5465) (UniProt Q07869); assay: NVS_NR_hPPARa: NovaScreen (NVS) Nuclear Receptor Binding Assay for human Peroxisome Proliferator-activated Receptor alpha (PPARa) (AID 2283359);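 further: activity means loss of TR-FRET signal versus DMSO baseline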
Outline: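 One-hour incubation, cell-free extracted protein, TR-FRET binding readout; signal loss vs DMSO scored. Screen: 25 uM duplicates, confirmatory dose series for actives.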

[5] = molecular target: Glucocorticoid receptor (Homo sapiens) (UniProt P04150); assay: NVS_NR_hGR: NovaScreen (NVS) Nuclear Receptor Binding Assay for human Glucocorticoid Receptor (GR) (AID 2283363);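 on AC50: activity is loss of specific radioligand binding signal relative to DMSO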
Outline: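 Single-readout cell-free binding: radioligand plus extracted receptor, 16-hour dosing, filter radiodetection; 25 uM duplicate primary, concentration series secondary.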

[6] = molecular target: human Adenosine Transporter (Adot), SLC29A1 (gene 2030) (UniProt Q99808); assay: NVS_TR_hAdoT: NovaScreen (NVS) Transporter Assay for human Adenosine Transporter (Adot) (AID 2283368)
Outline: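 Binding displacement on U937 extracted protein, read 1 h post-dose by filtration and scintillation counting. Primary duplicate test at 25 uM, then singleton concentration series with 50 uM top; DMSO baseline.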

[7] = molecular target: human Thyroid Receptor Alpha (TRa), THRA (gene 7067) (UniProt P10827); assay: NVS_NR_hTRa_Antagonist: NovaScreen (NVS) Nuclear Receptor Binding Assay for human Thyroid Receptor Alpha Antagonism (TRa) (AID 2283362);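 further: activity is loss of signal relative to DMSO baseline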
Outline: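 In this biochemical format, receptor protein is dosed with chemical and read after 1 hour via AlphaLISA. Decreases from the DMSO baseline indicate antagonist activity; screening used 25 uM in duplicate before concentration-response confirmation.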

[8] = molecular target: rat Androgen Receptor (AR), Ar (gene 24208) (UniProt P15207); assay: NVS_NR_rAR: NovaScreen (NVS) Nuclear Receptor Binding Assay for rat Androgen Receptor (AR) (AID 2283366)
Outline: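 Actives from a duplicate single-concentration (25 uM) primary run went on to concentration series. Displacement of radioligand was counted by filtration and scintillation, 18 h post-dose, using prostate extracts from testosterone-pretreated rats, with DMSO as baseline.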

[9] = molecular target: Retinoic acid receptor alpha (Homo sapiens) (UniProt P10276); assay: NVS_NR_hRARa_Agonist: NovaScreen (NVS) Nuclear Receptor Binding Assay for human Retinoic Acid Alpha Receptor Agonism (RAR) (AID 2283361)
Outline: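 Compounds screened at 25 uM, duplicate, then in concentration series if active. Detection: TR-FRET gain of signal versus DMSO after 2 h with cell-free extracted RARα.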

Glucocorticoid receptor (Homo sapiens), sequence (P04150 whole entry, looked up): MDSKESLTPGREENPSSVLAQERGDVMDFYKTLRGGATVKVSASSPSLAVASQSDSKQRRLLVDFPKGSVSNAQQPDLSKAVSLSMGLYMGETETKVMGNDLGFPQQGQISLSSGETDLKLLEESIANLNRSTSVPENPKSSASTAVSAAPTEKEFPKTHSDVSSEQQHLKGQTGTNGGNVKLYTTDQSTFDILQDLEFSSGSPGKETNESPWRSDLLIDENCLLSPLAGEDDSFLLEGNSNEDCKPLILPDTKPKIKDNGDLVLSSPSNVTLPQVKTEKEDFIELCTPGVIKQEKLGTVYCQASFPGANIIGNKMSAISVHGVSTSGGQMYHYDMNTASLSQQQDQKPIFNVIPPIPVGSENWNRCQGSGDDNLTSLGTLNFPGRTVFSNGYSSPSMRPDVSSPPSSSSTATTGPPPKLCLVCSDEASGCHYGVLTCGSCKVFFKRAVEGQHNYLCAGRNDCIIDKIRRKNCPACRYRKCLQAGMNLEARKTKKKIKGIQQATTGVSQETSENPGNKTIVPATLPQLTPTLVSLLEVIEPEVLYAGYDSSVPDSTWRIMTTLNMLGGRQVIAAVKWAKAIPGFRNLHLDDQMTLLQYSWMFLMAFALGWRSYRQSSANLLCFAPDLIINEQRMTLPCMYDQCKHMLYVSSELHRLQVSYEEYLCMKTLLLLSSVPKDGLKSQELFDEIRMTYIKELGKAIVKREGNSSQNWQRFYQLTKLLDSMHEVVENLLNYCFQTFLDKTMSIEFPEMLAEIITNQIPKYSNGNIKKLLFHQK
human Adenosine Transporter (Adot), SLC29A1 (gene 2030), sequence (Q99808 whole entry, looked up): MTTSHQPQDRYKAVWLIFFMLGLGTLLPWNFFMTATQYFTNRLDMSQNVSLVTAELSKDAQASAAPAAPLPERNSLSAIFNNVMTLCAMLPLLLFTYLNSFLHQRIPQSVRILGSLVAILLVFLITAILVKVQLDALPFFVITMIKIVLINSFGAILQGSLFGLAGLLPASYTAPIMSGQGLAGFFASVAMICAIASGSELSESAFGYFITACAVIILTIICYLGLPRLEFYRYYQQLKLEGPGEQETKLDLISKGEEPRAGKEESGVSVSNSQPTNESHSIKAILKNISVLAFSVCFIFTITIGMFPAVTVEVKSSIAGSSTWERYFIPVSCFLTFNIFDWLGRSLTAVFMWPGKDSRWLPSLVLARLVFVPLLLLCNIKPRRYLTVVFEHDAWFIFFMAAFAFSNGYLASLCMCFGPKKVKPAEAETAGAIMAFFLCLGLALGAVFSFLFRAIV
PGR (gene 5241), sequence (P06401 whole entry, looked up): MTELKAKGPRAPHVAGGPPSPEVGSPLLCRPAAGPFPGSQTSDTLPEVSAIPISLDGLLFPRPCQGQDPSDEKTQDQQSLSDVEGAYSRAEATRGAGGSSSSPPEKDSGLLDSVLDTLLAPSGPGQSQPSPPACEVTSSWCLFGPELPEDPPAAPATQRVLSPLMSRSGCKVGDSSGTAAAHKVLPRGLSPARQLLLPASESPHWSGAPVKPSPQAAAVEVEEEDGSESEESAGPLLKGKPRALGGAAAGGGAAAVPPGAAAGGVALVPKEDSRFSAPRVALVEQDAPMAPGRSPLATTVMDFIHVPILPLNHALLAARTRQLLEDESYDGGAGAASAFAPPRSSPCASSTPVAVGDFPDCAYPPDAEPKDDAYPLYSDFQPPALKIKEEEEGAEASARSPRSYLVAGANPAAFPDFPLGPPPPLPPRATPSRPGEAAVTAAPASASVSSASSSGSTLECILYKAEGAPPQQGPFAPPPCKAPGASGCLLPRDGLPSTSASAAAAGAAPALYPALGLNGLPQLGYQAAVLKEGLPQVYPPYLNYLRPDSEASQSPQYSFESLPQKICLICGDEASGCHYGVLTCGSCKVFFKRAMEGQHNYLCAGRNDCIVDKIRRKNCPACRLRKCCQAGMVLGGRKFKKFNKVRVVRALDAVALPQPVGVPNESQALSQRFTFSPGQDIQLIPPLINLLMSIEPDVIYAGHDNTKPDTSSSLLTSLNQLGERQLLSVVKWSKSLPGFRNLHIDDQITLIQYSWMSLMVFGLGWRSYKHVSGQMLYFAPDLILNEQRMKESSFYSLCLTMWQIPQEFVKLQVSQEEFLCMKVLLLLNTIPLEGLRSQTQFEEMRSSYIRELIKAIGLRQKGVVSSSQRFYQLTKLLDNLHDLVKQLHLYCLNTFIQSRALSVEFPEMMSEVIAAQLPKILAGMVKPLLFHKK
Nuclear receptor subfamily 1 group I member 2 (Homo sapiens), sequence (O75469 whole entry, looked up): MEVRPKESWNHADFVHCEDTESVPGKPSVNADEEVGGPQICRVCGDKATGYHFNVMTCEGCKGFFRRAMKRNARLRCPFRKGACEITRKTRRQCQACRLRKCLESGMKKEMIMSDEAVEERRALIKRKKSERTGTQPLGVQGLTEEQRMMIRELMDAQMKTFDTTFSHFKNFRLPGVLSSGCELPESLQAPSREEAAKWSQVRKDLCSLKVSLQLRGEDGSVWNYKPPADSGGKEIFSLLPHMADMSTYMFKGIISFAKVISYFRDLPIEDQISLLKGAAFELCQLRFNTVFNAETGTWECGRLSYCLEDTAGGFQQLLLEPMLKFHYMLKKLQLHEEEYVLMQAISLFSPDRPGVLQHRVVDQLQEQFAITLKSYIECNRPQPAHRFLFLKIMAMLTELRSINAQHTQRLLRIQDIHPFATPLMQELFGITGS
human Peroxisome Proliferator-activated Receptor alpha (PPARa), PPARA (gene 5465), sequence (Q07869 whole entry, looked up): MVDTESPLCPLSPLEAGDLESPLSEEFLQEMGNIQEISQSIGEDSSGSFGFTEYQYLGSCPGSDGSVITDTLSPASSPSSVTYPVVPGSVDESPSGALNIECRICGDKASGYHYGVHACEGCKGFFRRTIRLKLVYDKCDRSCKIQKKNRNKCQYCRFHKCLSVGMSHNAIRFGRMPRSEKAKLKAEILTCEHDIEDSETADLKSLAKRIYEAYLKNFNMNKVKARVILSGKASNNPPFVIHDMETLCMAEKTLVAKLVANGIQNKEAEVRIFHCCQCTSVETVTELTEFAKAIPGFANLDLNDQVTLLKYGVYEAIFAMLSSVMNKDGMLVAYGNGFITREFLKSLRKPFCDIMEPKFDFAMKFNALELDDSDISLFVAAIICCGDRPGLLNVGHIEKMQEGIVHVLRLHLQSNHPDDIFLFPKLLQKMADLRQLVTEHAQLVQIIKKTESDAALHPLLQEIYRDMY
human Thyroid Receptor Alpha (TRa), THRA (gene 7067), sequence (P10827 whole entry, looked up): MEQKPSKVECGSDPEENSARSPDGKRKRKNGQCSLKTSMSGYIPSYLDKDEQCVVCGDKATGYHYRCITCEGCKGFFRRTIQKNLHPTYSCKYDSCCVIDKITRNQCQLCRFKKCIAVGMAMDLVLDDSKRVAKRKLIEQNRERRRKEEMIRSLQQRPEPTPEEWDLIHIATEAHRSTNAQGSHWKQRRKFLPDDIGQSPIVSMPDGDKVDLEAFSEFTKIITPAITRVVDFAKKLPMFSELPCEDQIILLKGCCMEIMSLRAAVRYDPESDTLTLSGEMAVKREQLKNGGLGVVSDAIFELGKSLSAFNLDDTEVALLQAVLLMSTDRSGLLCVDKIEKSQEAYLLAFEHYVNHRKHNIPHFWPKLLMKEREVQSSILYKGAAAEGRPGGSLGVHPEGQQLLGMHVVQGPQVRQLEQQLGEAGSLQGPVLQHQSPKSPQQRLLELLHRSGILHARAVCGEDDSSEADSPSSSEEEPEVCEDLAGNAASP
Peroxisome proliferator-activated receptor gamma (Homo sapiens), sequence (P37231 whole entry, looked up): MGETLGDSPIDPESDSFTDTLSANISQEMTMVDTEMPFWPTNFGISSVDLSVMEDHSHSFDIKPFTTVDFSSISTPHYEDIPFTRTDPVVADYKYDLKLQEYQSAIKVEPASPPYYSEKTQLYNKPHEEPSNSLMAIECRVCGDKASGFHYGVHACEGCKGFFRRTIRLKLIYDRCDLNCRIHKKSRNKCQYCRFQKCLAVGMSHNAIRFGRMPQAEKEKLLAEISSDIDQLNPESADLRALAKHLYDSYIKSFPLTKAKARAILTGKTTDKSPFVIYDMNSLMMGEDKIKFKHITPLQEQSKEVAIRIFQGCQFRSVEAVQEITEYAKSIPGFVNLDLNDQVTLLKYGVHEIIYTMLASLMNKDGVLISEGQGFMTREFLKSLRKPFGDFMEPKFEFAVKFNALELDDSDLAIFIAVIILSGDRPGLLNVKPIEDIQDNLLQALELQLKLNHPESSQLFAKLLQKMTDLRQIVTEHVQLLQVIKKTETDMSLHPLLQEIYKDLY
rat Androgen Receptor (AR), Ar (gene 24208), sequence (P15207 whole entry, looked up): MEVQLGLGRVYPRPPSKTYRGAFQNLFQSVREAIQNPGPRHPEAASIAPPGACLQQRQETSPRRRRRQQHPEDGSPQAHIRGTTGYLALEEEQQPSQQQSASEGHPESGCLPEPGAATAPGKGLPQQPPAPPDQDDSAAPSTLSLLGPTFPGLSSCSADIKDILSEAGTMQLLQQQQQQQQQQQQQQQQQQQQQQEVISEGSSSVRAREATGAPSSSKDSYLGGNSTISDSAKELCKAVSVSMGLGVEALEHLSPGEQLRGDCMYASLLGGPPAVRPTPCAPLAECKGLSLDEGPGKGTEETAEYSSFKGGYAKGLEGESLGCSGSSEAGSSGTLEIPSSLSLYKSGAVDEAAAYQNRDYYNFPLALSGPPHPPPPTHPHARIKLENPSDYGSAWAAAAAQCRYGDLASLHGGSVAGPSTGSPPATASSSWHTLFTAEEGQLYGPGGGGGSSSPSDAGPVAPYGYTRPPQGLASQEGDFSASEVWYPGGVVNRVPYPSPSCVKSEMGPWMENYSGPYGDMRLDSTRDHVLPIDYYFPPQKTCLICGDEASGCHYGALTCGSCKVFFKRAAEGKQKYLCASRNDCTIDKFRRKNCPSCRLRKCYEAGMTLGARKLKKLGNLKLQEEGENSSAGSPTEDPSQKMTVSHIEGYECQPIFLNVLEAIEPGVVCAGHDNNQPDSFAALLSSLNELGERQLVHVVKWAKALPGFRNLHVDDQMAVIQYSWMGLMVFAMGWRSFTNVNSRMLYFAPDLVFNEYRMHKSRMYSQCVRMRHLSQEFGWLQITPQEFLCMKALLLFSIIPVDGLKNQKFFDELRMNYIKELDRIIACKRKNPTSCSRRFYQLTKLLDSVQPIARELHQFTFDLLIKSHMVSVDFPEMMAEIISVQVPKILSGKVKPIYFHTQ

O=C(O)c1cc(N=Nc2ccc(S(=O)(=O)Nc3ccccn3)cc2)ccc1O
AC50 (PGR (gene 5241)): 36.5 µM (active)
outcome [1]: inactive
outcome [2]: inactive

Cc1c(-c2cccnc2)c2ccccc2n1CCCCC(=O)O
outcome (PGR (gene 5241)): inactive
outcome [2]: inactive

CC(=O)OCCC(C)C
outcome (PGR (gene 5241)): inactive
outcome [1]: inactive
outcome [3]: inactive

Nc1ccc(Nc2ccccc2)cc1
AC50 [4]: 46.3 µM (active)
AC50 [5]: 14.6 µM (active)
AC50 [3]: 25 µM (active)

O=C(OC[C@H]1O[C@@H](OC(=O)c2cc(O)c(O)c(OC(=O)c3cc(O)c(O)c(O)c3)c2)[C@H](OC(=O)c2cc(O)c(O)c(OC(=O)c3cc(O)c(O)c(O)c3)c2)[C@@H](OC(=O)c2cc(O)c(O)c(OC(=O)c3cc(O)c(O)c(O)c3)c2)[C@@H]1OC(=O)c1cc(O)c(O)c(OC(=O)c2cc(O)c(O)c(O)c2)c1)c1cc(O)c(O)c(OC(=O)c2cc(O)c(O)c(O)c2)c1
AC50 (PGR (gene 5241)): 6.13 µM (active)
AC50 [5]: 0.533 µM (active)
AC50 [6]: 3.15 µM (active)
outcome [3]: inactive

Fc1ccccc1[C@@H](F)COC1CCC(Nc2ncnc3[nH]ncc23)CC1 (stereo not given in full)
outcome [4]: inactive
AC50 [6]: 5.08 µM (active)

O=C(O)c1cccc(Oc2ccccc2)c1
outcome [4]: inactive
outcome [6]: inactive
outcome [2]: inactive

CCCCCCCCCCCCCCCO
outcome [4]: inactive

CC(C)=CCCC(C)CCO (stereo not given)
outcome [4]: inactive
outcome [2]: inactive

O=c1[nH]c2ccc(S(=O)CCN3CCC(Cc4ccc(F)cc4)CC3)cc2o1 (stereo not given)
outcome (PGR (gene 5241)): inactive
AC50 [3]: 6.75 µM (active)
outcome [2]: inactive

COc1cccc(-c2ccc(/C=C\CN3CCCCCC3)cc2Cl)c1
outcome [4]: inactive
outcome [7]: inactive
outcome [1]: inactive
AC50 [3]: 14.5 µM (active)
outcome [2]: inactive

CNS(=O)(=O)c1cc(C(=O)N2CCC(CCN3C4CCC3CC(n3c(C)nc5ccccc53)C4)(c3cccc(F)c3)CC2)c(Cl)cc1F (stereo not given)
outcome [4]: inactive
outcome [7]: inactive
outcome [2]: inactive

COC(=O)CC(=O)OC
outcome (PGR (gene 5241)): inactive

CN(C)c1ccc(Cc2ccc(N(C)C)cc2)cc1
outcome [4]: inactive
outcome [1]: inactive

CCCCC(CC)COC(=O)c1ccc(C(=O)OCC(CC)CCCC)cc1 (stereo not given)
AC50 [4]: 25 µM (active)
outcome [2]: inactive

O=C(O)c1cccc(N(Cc2cccnc2)c2ccc(OC(F)F)c(OC(F)F)c2)c1
AC50 (PGR (gene 5241)): 4.96 µM (active)
outcome [8]: inactive
AC50 [2]: 25 µM (active)

Cc1ccc(N)cc1O
outcome [4]: inactive
outcome [1]: inactive
outcome [6]: inactive

CCc1cc(SCc2sc(-c3ccc(C(F)(F)F)cc3)nc2CN2CCN(c3ccc(OC)cc3)CC2)ccc1OCC(=O)O
AC50 [4]: 0.00361 µM (active)
outcome (PGR (gene 5241)): inactive
AC50 [5]: 1.57 µM (active)
AC50 [6]: 10.8 µM (active)
AC50 [3]: 15.2 µM (active)
AC50 [2]: 7.42 µM (active)

CCCCCCc1ccc(O)cc1O
outcome [4]: inactive
AC50 [5]: 33.7 µM (active)
outcome [6]: inactive
AC50 [2]: 25 µM (active)

O=P(OC(CCl)CCl)(OC(CCl)CCl)OC(CCl)CCl
AC50 (PGR (gene 5241)): 5.78 µM (active)
AC50 [5]: 15.5 µM (active)

Oc1ccc2c(c1)-c1ccccc1C2
outcome [4]: inactive
AC50 (PGR (gene 5241)): 9.66 µM (active)
outcome [5]: inactive
outcome [2]: inactive

Cn1cnc([N+](=O)[O-])c1Sc1ncnc2nc[nH]c12
outcome [4]: inactive
outcome [7]: inactive
outcome [2]: inactive

Cc1ccc(S(=O)(=O)O)cc1C
outcome (PGR (gene 5241)): inactive

CCOC(=O)c1ccc(C2CCC(NC[C@H](O)COc3ccc(O)c(NS(C)(=O)=O)c3)CC2)cc1 (stereo not given in full)
outcome [4]: inactive
outcome [5]: inactive
AC50 [3]: 8.87 µM (active)
outcome [2]: inactive

CC(C)=CCCC(C)=CC=O
outcome [4]: inactive

CC(C)(O)c1coc(S(=O)(=O)NC(=O)Nc2c3c(cc4c2CCC4)CCC3)c1
outcome (PGR (gene 5241)): inactive
outcome [2]: inactive

C1N2CN3CN1CN(C2)C3
outcome (PGR (gene 5241)): inactive

CCOc1cccc(-n2cc(C(=O)N3CCN(c4cc(C(=O)O)c5ccccc5c4)CC3)nc2-c2ccc(C)cc2)c1
outcome [4]: inactive
AC50 [9]: 16.2 µM (active)
AC50 [5]: 14.6 µM (active)
AC50 [8]: 13.5 µM (active)
AC50 [6]: 14.8 µM (active)
AC50 [3]: 23.8 µM (active)
outcome [2]: inactive

CCOC(=O)COc1ccc2c(c1)CC(NCC(O)c1cccc(Cl)c1)CC2 (stereo not given)
outcome [4]: inactive
AC50 [3]: 10.6 µM (active)

CNCc1ccc(NC(=O)c2c[nH]c3c2C(=O)CCC3)cc1
outcome (PGR (gene 5241)): inactive

On1ccccc1=S
AC50 [7]: 9.11 µM (active)

Cc1[nH]cnc1C[C@H]1CCc2c(C)c3ccccc3n2C1=O
outcome [7]: inactive
